Results reported in PubChem BioAssay AID1159580 (chemical genetic matrix, 2015).
Values joined by “and” are separate entries in the source; they are usually repeats but may differ in a detail not shown here. Equal entries are not always repeated. Among all 5,500 compounds or so, about 2,000 (36%) were called active. Roughly 18% stayed inconclusive and do not appear here. Rule as the data show it: active = normalized growth mostly below about 0.91 (no sharp cut-off); inconclusive = no clear call, values can overlap the other calls; inactive = mostly above about 0.92. This is one part of the list.

Experiment: chemical genetic growth profiling, strain panel (AID 1159580);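 also: tested at 20 µM; growth read once vehicle control cultures reached saturation at 30 °C; 1 = growth at the plate median or of vehicle wells; lower values mean less growth of the strain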
Conditions: S. cerevisiae deletion strains, growth OD

Measured: normalized growth

COC(=O)C[C@H]1C(C)(C)[C@@H](O)[C@@H]2CC3=C4CC(O)O[C@@H](c5ccoc5)[C@]4(C)CCC3[C@@]1(C)C2=O (some centres not stated)
inactive: locus YAL013W, strain DEP1, active compounds read low 1.01 | locus YAL021C, strain ccr4, active compounds read low 1.01 | locus YAL026C, strain drs2, active compounds read low 1.06 | locus YAL030W, strain snc1, active compounds read low 1.03 | locus YBL061C, strain skt5, active compounds read low 1.03 | locus YBR009C, strain hhf1, active compounds read low 1.02 | locus YBR021W, strain FUR4, active compounds read low 1.07 | locus YBR023C, strain chs3, active compounds read low 1 | locus YBR171W, strain sec66, active compounds read low 1.05 | locus YBR229C, strain ROT2, active compounds read low 1 | locus YBR231C, strain swc5, active compounds read low 1.03 | locus YBR279W, strain paf1, active compounds read low 1.03 | locus YCL011C, strain gbp2, active compounds read low 1 | locus YCL016C, strain dcc1, active compounds read low 0.99 | locus YCL029C, strain bik1, active compounds read low 0.99 | locus YCL069W, strain vba3, active compounds read low 1.01 | locus YCR088W, strain abp1, active compounds read low 1.02 | locus YDL005C, strain med2, active compounds read low 1.03 | locus YDL035C, strain GPR1, active compounds read low 1.03 | locus YDL040C, strain nat1, active compounds read low 1.02 | locus YDL074C, strain BRE1, active compounds read low 1.01 | locus YDL101C, strain DUN1, active compounds read low 1 | locus YDL134C, strain PPH21, active compounds read low 0.978 | locus YDL185W, strain tfp1, active compounds read low 0.962 | locus YDL192W, strain arf1, active compounds read low 0.989 | locus YDR001C, strain nth1, active compounds read low 1.02 | locus YDR069C, strain doa4, active compounds read low 1.02 | locus YDR101C, strain arx1, active compounds read low 0.999 | locus YDR137W, strain rgp1, active compounds read low 1.01 | locus YDR159W, strain sac3, active compounds read low 1.09 | locus YDR162C, strain NBP2, active compounds read low 0.987 | locus YDR195W, strain ref2 1.01 | locus YDR297W, strain sur2, active compounds read low 1.03 | locus YDR318W, strain mcm21, active compounds read low 0.991 | locus YDR334W, strain swr1, active compounds read low 1.03 | locus YDR335W, strain msn5, active compounds read low 1.01 | locus YDR388W, active compounds read low 0.984 | locus YDR392W, strain spt3, active compounds read low 0.938 | locus YDR502C, strain sam2, active compounds read low 0.981 | locus YEL003W, strain gim4, active compounds read low 1.05 | locus YEL037C, strain rad23, active compounds read low 1.03 | locus YEL061C, strain CIN8 (second series), active compounds read low 1.02 | locus YEL061C, strain CIN8, active compounds read low 1.01 | locus YER015W, strain faa2, active compounds read low 1.01 | locus YER016W, strain bim1, active compounds read low 1.02 | locus YER110C, active compounds read low 0.98 | locus YER111C, strain swi4, active compounds read low 1.03 | locus YER155C, strain BEM2 (second series), active compounds read low 1.08 | locus YER155C, strain BEM2, active compounds read low 0.998 | locus YER167W, strain BCK2, active compounds read low 1.01 | locus YFR010W, strain ubp6, active compounds read low 1.05 | locus YGL078C, strain dbp3, active compounds read low 0.97 | locus YGL086W, strain mad1, active compounds read low 1.02 | locus YGL167C, strain pmr1, active compounds read low 1.02 | locus YGL173C, strain kem1, active compounds read low 1.06 | locus YGL227W, strain vid30, active compounds read low 1.03 | locus YGL240W, strain doc1, active compounds read low 1.04 | locus YGL248W, strain PDE1, active compounds read low 1.01 | locus YGL253W, strain hxk2, active compounds read low 1.04 | locus YGR078C, strain PAC10, active compounds read low 0.985 | locus YGR135W, strain pre9, active compounds read low 0.95 | locus YGR229C, strain SMI1, active compounds read low 1.04 | locus YGR252W, strain gcn5, active compounds read low 0.981 | locus YHR013C, strain ard1, active compounds read low 1.01 | locus YHR027C, strain rpn1, active compounds read low 1.02 | locus YHR030C, strain SLT2, active compounds read low 1.01 | locus YHR079C, strain IRE1 (second series), active compounds read low 0.984 | locus YHR079C, strain IRE1, active compounds read low 1.01 | locus YHR094C, strain hxt1, active compounds read low 0.979 | locus YHR129C, strain ARP1, active compounds read low 1 | locus YHR142W, strain chs7, active compounds read low 0.994 | locus YHR200W, strain rpn10, active compounds read low 0.996 | locus YIL066C, strain RNR3, active compounds read low 1.02 | locus YIL073C, strain SPO22, active compounds read low 0.916 | locus YIL125W, strain kgd1, active compounds read low 0.987 | locus YIR030C, strain dcg1, active compounds read low 0.976 | locus YJL092W, strain hpr5, active compounds read low 1.03 | locus YJL095W, strain BCK1 (second series), active compounds read low 1.02 | locus YJL095W, strain BCK1, active compounds read low 0.977 and 1.02 | locus YJL115W, strain asf1, active compounds read low 1.03 | locus YJL129C, strain trk1, active compounds read low 1 | locus YJL134W, strain LCB3, active compounds read low 1 | locus YJL154C, strain vps35, active compounds read low 1.02 | locus YJL164C, strain tpk1, active compounds read low 1.01 | locus YJL166W, strain qcr8, active compounds read low 1.03 | locus YJL168C, strain set2, active compounds read low 0.991 | locus YJL187C, strain SWE1 (second series), active compounds read low 0.987
